Laboratory results: the OligoGym collection

molecular target: CNPPD1; assay: pooled miR-30 sensor sort-seq; sequence = guide strand; conditions: shRNA
Note: reference of the scale not given here.

Sequence | sensor-assay potency score (higher = more potent)
TATGCCACAGCTAACAGGCAAG | -1.37
TATTTCTTCTGGAGTCGGCGAA | -0.148
TCTCTCTGGAGCTTCTGGCAAA | -0.958
TTACTGGCCACCATCATGGAGA | -0.834
TGAAAAGGGAACATTGCTGAGG | -0.362
TAGAGCCTCCTTCGGATCCGGG | -1.33
ATGAGCTACGTATTTCTTCTGG | -0.315
TTCAATGTACACCAGAGCCAGC | -1.25
TCTGTGTAGGTGTACCAGCCTC | -1.36
TTCGACAGCAATGTCTGCCACC | -0.8
TTCGTCGTTGAAGACCTCCTCC | 0.0687
TAGTCTGGGTTTCGGTGCCGGA | -1.29

molecular target: CNTD1; assay: as above; conditions: shRNA

Sequence | sensor-assay potency score (higher = more potent)
TAAACTTGTTGACAAGCTGCTG | -0.0466
TTCTAGGATTTCTACAGCCTGG | -0.787
TAAGAGAACTCAGCAATGCTTG | -0.451
AAACTTGTTGACAAGCTGCTGT | 0.446
TTTTGGATGAAAGCACTTGCTG | -1.34
TCTCTTATTATCTCTTGGCTGG | -0.35
TTTAGTGTGTAGATAGCCTAGA | 0.238
TTTGGATGAAAGCACTTGCTGC | -0.907
TTACCATAAACCTTTCTAGGAT | -0.637
TTCATGCAGAAGATAGACCAGG | -0.656
TAGACTGCTGTCTCCCCGGAGT | -0.817

molecular target: COBRA1; assay: as above; conditions: shRNA

Sequence | sensor-assay potency score (higher = more potent)
TTCTCTGTCTGGAACTGCTCGA | -0.254
AAACTTAGTGAAGCTTTCGGGA | -0.764
TTTTTTCTCCGGAACCTTGGGC | 0.129
TACAGCTTCACGTTCTTCCCCA | 0.123
ATGAGCTCTACCTCCATCTTGG | -0.766
TGACACTCGCTCCAGCAGCTTG | -1.51
TTCTGATCCACATTGAAAGTGT | -0.064
ATGAGCATCGGGAGGAACCTGG | -1.62
TTGGATATGAGACTGGGGCTTT | -0.217
TTCTTGTTCCTCTGCTTGGTGA | -1.3
TTGCTGTCCACGAACCGCTCTC | -0.427

molecular target: COG2; assay: as above; conditions: shRNA

Sequence | sensor-assay potency score (higher = more potent)
TTGACAAACACAGAGTATCGTG | -0.356
TTGTCGTCGTCGCTCATGCCAC | -1.52
TTGTTTGAGCTTATCCTTGTGT | 0.0501
TTTAATACATCTGACACGGTTT | -0.235
